Consider 49 compounds from PubChem BioAssay AID2685 (National Center for Advancing Translational Sciences (NCATS), 2010).

Among all 320,000 compounds or so, about 2,100 (0.66%) were called active. Not shown: some 53% with an inconclusive outcome. The call rests on the fitted dose curve; in most records, active means well fitted inhibition curve with a large enough effect in the signal ratio, with a control signal flat (not every such curve was filed as active); inconclusive means small, poorly fitted or top-dose-only effect, or effect the other way, or a change in a side signal; inactive means flat fitted curve, though single readings scatter; the % refers to the signal ratio. Many of the other results were omitted from the sample, so actives are more common in it than they were.
Potency means the concentration at half of the fitted maximal effect.

The assay in a line: qHTS Assay for Lipid Storage Modulators in Drosophila S3 Cells.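 On cell number change: cells counted by Cell Tracker Red CMTPX staining in the red channel.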 On lipid storage change, negative = inhibition: on the % scale 0 is the no-effect control and ±100 the full control effect. Conditions: BODIPY lipid droplet fluorescence, 18-24 h, cells fed with added oleic acid; cell number change: measured here: cell count max response; series mostly up to 46.1 µM; lipid storage change, negative = inhibition: at the top concentration. The gist of the method:
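Laser-scanning cytometry quantifies lipid droplet accumulation (500–530 nm total intensity; droplet/cell object ratio) in oleic acid-fed (400 uM added) Drosophila S3 cells treated with a concentration series. 20 uM Triacsin C defined 100% inhibition.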
(Quantitative high-throughput screening tests each substance at several concentrations.)
`Cc1cc(C)c2nc(N3CCCC(C(=O)NCCN4CCOCC4)C3)sc2c1` (stereo not drawn): the “lipid storage change, negative = inhibition” value is 8.41% (inactive) and the cell number change came out at -0.96%. For `COc1ccc(CCN(Cc2ccc(C(C)C)cc2)S(=O)(=O)c2ccc(S(=O)(=O)N(C)C)cc2)cc1OC`, in that order: 0.0067% (inactive) and -3.06%. Take `COc1ccc(N2CCN(C(=O)CSc3ccc(C)cc3)CC2)cc1`: the “lipid storage change, negative = inhibition” value was -0.457% (inactive) and the cell number change was 6.76%. For `CC(NC(=O)c1ccncc1)C(c1cccs1)N1CCOCC1` (stereo not drawn) the same measures were 12.9% (inactive) and 1.4%. Consider `COC(=O)c1ccc2nc(NC(=O)C(C)(C)C)sc2c1`, for which the compound was classed as inactive and the cell number change came out at -18.4%.

Turning to `CC(=O)N1CCCc2cc(S(=O)(=O)NC(C(=O)NC3CCCCC3)C(C)C)ccc21` (stereo not drawn), the “lipid storage change, negative = inhibition” value is -0.23% (inactive) and the cell number change is 13.4%. Regarding `O=C1CC(c2ccc3c(c2)OCCO3)Oc2ccccc21` (stereo not drawn), the result was inactive and the cell number change is 8.06%. For `CC(C)C(NC(=O)C12CC3CC(CC(C3)C1)C2)C(=O)N/N=C/C1=C(N2CCOCC2)C(=C\c2cccc([N+](=O)[O-])c2)/CC1` (stereo not drawn), the “lipid storage change, negative = inhibition” value is 13% (inactive) and the cell number change is 9.26%.

On to `CC(C)c1nnc(SCC(=O)N2CCOCC2)n1C`, for which the “lipid storage change, negative = inhibition” value is -0.0362% (inactive) and the cell number change was 3.98%. For `Nc1oc2ccccc2c(=O)c1-c1ccc2c(c1)OCO2` the same measures were 6.55% (inactive) and 5.77%. Regarding `CC1(C)CC(N2CCN(C(c3ccccc3)c3ccccc3)CC2)=CC(=[N+]2CCCCC2)C1`, the Potency is 2.06 µM (active) and the cell number change was -24.2%.

For `O=C(CSc1nc2ccccc2[nH]1)N1c2ccccc2Sc2ccccc21`, the Potency is 16.4 µM (active) and the cell number change is -14%. `Cc1cc(=O)[nH]c(SCC2(O)C3CC4CC(C3)CC2C4)n1` (stereo not drawn): the Potency was 29.1 µM (active) and the cell number change was -7.4%. As for `Cc1c(OCC(=O)NCCCN2CCCC2=O)ccc2c3c(c(=O)oc12)CCCC3`, the Potency was 8.2 µM (active) and the cell number change was -7.37%. For `CCC(Sc1nc(C)cc(C)n1)C(=O)Nc1nccs1` (stereo not drawn), in that order: 2.06 µM (active) and -0.54%.

As to `CS(=O)(=O)N(CC(=O)N/N=C/c1ccco1)c1ccccc1Br`, the “lipid storage change, negative = inhibition” value is -8.18% (inactive) and the cell number change was found to be 2.71%. As to `CC(C)CNC(=O)NC(=O)CSc1nc2ccccc2n1CC(C)C`, the call was inactive. Turning to `CN1CCN(C(=O)/C=C/c2ccc([N+](=O)[O-])cc2)CC1`, the “lipid storage change, negative = inhibition” value was -0.257% (inactive) and the cell number change is -5.05%. For `CCOC(=O)c1c(NC(=O)c2cccnc2)sc(C(C)=O)c1C` the same measures were 2.48% (inactive) and 5.18%. For the compound `COC(=O)C(NC(=O)c1ccc(F)cc1)(Nc1ncc(S(=O)(=O)c2ccc([N+](=O)[O-])cc2)s1)C(F)(F)F` (stereo not drawn), the “lipid storage change, negative = inhibition” value is 5.96% (inactive) and the cell number change was 0.5%. For `CCOc1ccc(C2C(C(=O)c3cccs3)=C(O)C(=O)N2CCN2CCOCC2)cc1` (stereo not drawn) the same measures were -0.573% (inactive) and 7.61%. For `OCCC1CN(Cc2cnc(-c3ccccc3)s2)CCN1Cc1ccccc1` (stereo not drawn) the same measures were -1.73% (inactive) and -2.24%.

For the compound `C/C(=N\NC(=O)c1ccc(Cl)cc1)c1cccc(NC(=O)c2cccnc2)c1`, the “lipid storage change, negative = inhibition” value was 12.1% (inactive) and the cell number change worked out at 13.4%.

Turning to `COC(=O)c1c(NC(=O)c2cccnc2Cl)sc(C(=O)N(C)C)c1C`, the “lipid storage change, negative = inhibition” value was 20.4% (inactive) and the cell number change was 7.02%. For `C=CCn1c(SCc2ccc(C(=O)NCCO)cc2)nc2sc(C)c(C)c2c1=O` the same measures were 3.04% (inactive) and 22.5%. For `COc1cccc(/C=C/C(=O)N2CCN(c3ccccn3)CC2)c1`, in that order: 9.27% (inactive) and -5.2%. With `COC(=O)c1sc(=S)n(-c2cccc(Cl)c2)c1N`, the compound was called inactive and the cell number change was -15.4%.

For `Cc1cccc(/C=N/NC(=O)c2cc(Br)ccc2O)n1`, the “lipid storage change, negative = inhibition” value was 6.34% (inactive) and the cell number change is 0.985%. For `Cc1ccsc1C=Nc1ccc(O)cc1`, in that order: -2.45% (inactive) and -20.6%. In the case of `O=C(O)c1oc2ccc(Br)cc2c1-n1cccc1`, the compound was classed as inactive.

On to `Cc1nc(SCC(=O)NC(=O)NCCC(C)C)c2c(-c3cccs3)csc2n1`, for which the “lipid storage change, negative = inhibition” value was 3.29% (inactive) and the cell number change was 8.46%. For `O=C(O)CSC1c2ccccc2C(=O)N1Cc1ccccc1` (stereo not drawn) the same measures were 11% (inactive) and -11.8%. `COc1cccc(NC(=O)c2sc3nc4n(c(=O)c3c2C)CCC4)c1`: the Potency is 4.11 µM (active) and the cell number change was -27.4%. Take `N#C/C(=C\c1cccs1)C(=O)Nc1ccccn1`: the compound was called inactive and the cell number change was 9.59%. In the case of `Cc1oc(/C=N/NC(=O)CN(c2ccccc2Br)S(C)(=O)=O)cc1Br`, the “lipid storage change, negative = inhibition” value is 4.78% (inactive) and the cell number change was 0.768%. On to `CN(CC(=O)Nc1ccc(N2CCOCC2)cc1)CC(=O)Nc1ccc(N2CCOCC2)cc1`, for which the call was inactive and the cell number change was -8.37%. For the compound `Cc1cccc(N(C)S(=O)(=O)c2cc3c(cc2C)n(C)c(=O)c(=O)n3C)c1`, the Potency was 13 µM (active) and the cell number change turned out to be -12.7%. Turning to `Cc1cccc(C(=O)NC2CCCCCCC2)c1`, the “lipid storage change, negative = inhibition” value was 6.47% (inactive) and the cell number change is 5.98%.

`CC(=O)c1cccc(NC(=O)c2sc(Cl)nc2C)c1`: the “lipid storage change, negative = inhibition” value is -14.7% (inactive) and the cell number change is 12.6%. Turning to `CCc1nnc(NC(=O)CSc2nnc(C)n2CC2CCCO2)s1` (stereo not drawn), the “lipid storage change, negative = inhibition” value was 22.4% (inactive) and the cell number change is 6.32%. For `Cc1cccc(N2CCN(C(=O)COc3ccc4c(c3)CCC4)CC2)c1C` the same measures were 0.152% (inactive) and 1.12%.

As for `CCOc1ccc(N(CC(=O)N2CCCCCC2)S(C)(=O)=O)cc1`, the compound was classed as inactive. In the case of `O=S(=O)(c1cccc2nsnc12)N1CCN(Cc2ccccc2)CC1`, the Potency was 6.51 µM (active) and the cell number change amounted to 1.32%. Turning to `COc1ccc(/C=C/C(=O)N2CCN(c3ccccc3)CC2)cc1S(=O)(=O)N1CCOCC1`, the “lipid storage change, negative = inhibition” value is 21.1% (inactive). Take `COCCNC(=O)CN(C(=O)Cn1nnc2ccccc21)c1ccc(C)c(F)c1`: the call was inactive and the cell number change is -2.04%. For `Cc1ccc([N+](=O)[O-])cc1NC(=O)CN(C)CCOc1ccccc1`, in that order: “inactive” and 12%. Regarding `CC(C)N1C(=O)N(c2ccccc2)C(C)(O)CC1(C)C` (stereo not drawn), the “lipid storage change, negative = inhibition” value was 7.15% (inactive).

Consider `CCC(C(=O)OCC(=O)N1C(C)CCCC1C)c1ccccc1` (stereo not drawn), for which the “lipid storage change, negative = inhibition” value is -24.9% (inactive) and the cell number change is -35.7%. In the case of `COc1cccc(C(=O)COc2cccc(NC(=O)c3cccc([N+](=O)[O-])c3)c2)c1`, the Potency is 18.4 µM (active) and the cell number change was 20%.
